“And” between values parts separate entries of the source, which are not always exact repeats. Identical values can stand only once. Counter-ions that a name gives are not always drawn.
Assays:
Assay in all cases: cell viability relative to vehicle control; higher = less cytotoxic
Conditions in all cases: 10 µM
K562 = system: K562
Procedure, shortened: (§1)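 Four leukaemia lines, as CRISPR-edited mutant clones and isogenic wild-type clones, were tested against Selleck bioactive, kinase and epigenetic probe libraries after removal of identity-inconsistent compounds. Cells were exposed to a single 10 µM dose for 48 h, and CellTiter-Glo luminescence was then read. Viability was calculated relative to the on-plate vehicle control.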

MARIMO = system: MARIMO
Procedure, shortened: as §1

MOLM14 = system: MOLM14
Procedure, shortened: as §1

OCI-AML2 = system: OCI-AML2
Procedure, shortened: as §1

SMILES | cell viability (K562; SRSF2 genotype: SRSF2 P95H/wt) | cell viability (K562; SRSF2 genotype: SRSF2 wt/wt) [%] | cell viability (MARIMO; SRSF2 genotype: SRSF2 P95H/wt) [%] | cell viability (MARIMO; SRSF2 genotype: SRSF2 wt/wt) [%] | cell viability (MOLM14; SRSF2 genotype: SRSF2 P95H/wt) [%] | cell viability (MOLM14; SRSF2 genotype: SRSF2 wt/wt) [%] | cell viability (OCI-AML2; SRSF2 genotype: P95H/wt) [%] | cell viability (OCI-AML2; SRSF2 genotype: wt/wt) [%]
Cc1cc(C(C)Nc2ccccc2)c2nc(N3CCOCC3)cc(=O)n2c1 (stereo not drawn) | 92.6% and 97.6% | 93.3 | 90.7 | 90.4 | 70.9 | 69 | 73.4 | 76.6
COc1ccccc1N1CCN(CC(O)COc2cccc3ccccc23)CC1 (stereo not drawn) [Naftopidil (Flivas)] | 74.1% and 86.9% | 79.5 | 66.2 | 71.5 | 64.1 | 72.3 | 83.5 | 84.6
Cc1cc(Nc2cc(N)ncn2)c(=O)n2c1C(=O)NC21CCCCC1 | 89.2% and 85.2% | 87.7 | 86 | 98.2 | 83.5 | 92 | 89 | 88.5
CC(C)(C)c1nc(-c2cccc(NS(=O)(=O)c3c(F)cccc3F)c2F)c(-c2ccnc(N)n2)s1 | 90.3% and 101% | 84.3 | 78.5 | 75.8 | 73.6 | 68.2 | 93.2 | 83.9
CCCCCCCCCC[C@H](C(=O)O)[C@]1(C(=O)O)CCC(=O)O1 [Spiculisporic Acid] | 107% and 103% | 103 | 104 | 107 | 98.8 | 110 | 95.5 | 103
Cc1cnc(-c2cc(N3CCN(C(=O)CCS(C)(=O)=O)CC3)ncc2Cl)c(C)c1 | 98.7% and 98.8% | 96.3 | 101 | 110 | 100 | 104 | 96.2 | 105
Cn1nccc1Nc1nccc(-c2cc3c(s2)C(C)(C)N(CCN2CCOCC2)C3=O)n1 | 77.8% and 81.6% | 76.5 | 39.5 | 40.1 | 42.6 | 37 | 38.6 | 43.2
Cc1ccc(/C=N/NC(=O)c2ccccc2Oc2ccccc2)o1 | 96.8% and 102% | 96.3 | 96.3 | 105 | 102 | 98.7 | 112 | 109
C[C@H](Cn1cnc2c(N)ncnc21)OCP(=O)(O)O [Tenofovir (Viread)] | 101% | 98.5 | 97.2 | 101 | 105 | 98.3 | 106 | 109
Cn1cc(C(=O)[C@@H]2CCc3[nH]cnc3C2)c2ccccc21 [Ramosetron Hydrochloride] | 92.3% and 92.8% | 81.9 | 91.2 | 94.8 | 96.2 | 94.1 | 92.2 | 89.9
Cc1cccc(-c2[nH]c(CNc3ccccc3F)nc2-c2ccc3ncnn3c2)n1 | 94.6% and 103% | 99.9 | 102 | 109 | 95.2 | 98 | 111 | 114
O=C(Nc1cc2cc[nH]c2cn1)c1ccccc1 | 45.9% and 44.5% | 43 | 43.3 | 45.8 | 49.3 | 51.1 | 38.6 | 39.3
C/C(=C\C(=O)OCCCCCCCCC(=O)O)C[C@@H]1OC[C@H](C[C@@H]2O[C@H]2[C@@H](C)[C@H](C)O)[C@@H](O)[C@H]1O [Mupirocin] | 98.8% and 99.8% | 101 | 103 | 103 | 97.7 | 103 | 100 | 92
COc1ccnc2[nH]cc(C(=O)C(=O)N3CCN(C(=O)c4ccccc4)C[C@H]3C)c12 | 93.7% and 90.7% | 84.5 | 90 | 99.2 | 95.6 | 90.3 | 82.2 | 86.4
NS(=O)(=O)c1ccccc1 [Benzenesulfonamide] | 100% and 106% | 109 | 97.9 | 109 | 96.5 | 106 | 107 | 91.7
Cc1ccc(-n2[nH]c(C)c(N=Nc3cccc(-c4cccc(C(=O)O)c4)c3O)c2=O)cc1C [Eltrombopag olamine] | 76% and 80.3% | 69.3 | 54.9 | 69 | 75.4 | 68.5 | 66.3 | 60.3
Nc1nc2cc(-c3ccc4ncc(C(=O)N5CCOCC5)n4c3)ccc2o1 [Serabelisib (INK-1117,MLN-1117,TAK-117)] | 92.2% and 98.4% | 84.2 | 64.5 | 72.4 | 57.7 | 65.2 | 53 | 65.4
CCOC(=O)Nc1cc(-c2ccc(C)c(NS(C)(=O)=O)c2)nn2c(C)nnc12 [Bromosporine] | 33.4% and 42% | 49.7 | 9.42 | 13.9 | 3.2 | 1.48 | 1.03 | 4.94
c1ccc2[nH]c(-c3cscn3)nc2c1 [Thiabendazole] | 105% and 101% | 106 | 98.8 | 103 | 97.8 | 99 | 93.6 | 105
CCS(=O)(=O)CCn1c([N+](=O)[O-])cnc1C [Tinidazole] | 96.7% and 92.4% | 100 | 96.6 | 97.2 | 95.1 | 98.2 | 102 | 102
OC[C@H]1O[C@@H](c2ccc(F)c(Cc3cc4ccccc4s3)c2)[C@H](O)[C@@H](O)[C@@H]1O [Ipragliflozin (ASP1941)] | 96.6% and 98.5% | 102 | 95.6 | 95.8 | 101 | 99.4 | 99.1 | 95.1

SMILES | cell viability (K562; SRSF2 genotype: SRSF2 P95H/wt) | cell viability (K562; SRSF2 genotype: SRSF2 wt/wt) [%] | cell viability (MARIMO; SRSF2 genotype: SRSF2 P95H/wt) [%] | cell viability (MARIMO; SRSF2 genotype: SRSF2 wt/wt) [%] | cell viability (MOLM14; SRSF2 genotype: SRSF2 P95H/wt) [%] | cell viability (MOLM14; SRSF2 genotype: SRSF2 wt/wt) [%] | cell viability (OCI-AML2; SRSF2 genotype: P95H/wt) [%] | cell viability (OCI-AML2; SRSF2 genotype: wt/wt) [%]
O=C(O)CCn1c(O)c(C2=c3cc(Cl)ccc3=NC2=O)sc1=S | 87.5% and 92.5% | 88.2 | 84.1 | 88.7 | 71.7 | 83.2 | 107 | 116
Cc1cc(-c2ccc(CC(=O)Nc3ccc(-c4cccnc4)cc3)cc2)ccn1 | 77% and 83% | 86.9 | 81.5 | 86.3 | 103 | 102 | 74 | 78.9
Cc1ccccc1C(C(=O)NC1CCCCC1)N(C(=O)Cn1ccnc1C)c1cccc(F)c1 (stereo not drawn) | 103% and 101% | 97.1 | 99.2 | 98.6 | 100 | 99.8 | 101 | 105
Cc1ccc(OCC(O)C(C)NC(C)C)c2c1CCC2 (stereo not drawn) | 93.5% and 95.7% | 92.1 | 104 | 100 | 93.1 | 100 | 92.2 | 99
O=C1C(=C(O)C=Cc2ccc(O)cc2)C(O)=C([C@@H]2O[C@H](CO)[C@@H](O)[C@H](O)[C@H]2O)C(=O)C1(O)[C@@H]1O[C@H](CO)[C@@H](O)[C@H](O)[C@H]1O (stereo partly drawn) [Hydroxy safflor yellow A] | 90% and 88% | 84.7 | 90.1 | 97.3 | 85.4 | 87.7 | 89.7 | 104
NC(=O)c1cccnc1 [Nicotinamide (Vitamin B3)] | 106% and 112% | 113 | 107 | 103 | 105 | 104 | 104 | 111
O=c1[nH]c(=O)n(C2CC(O)C(CO)O2)cc1I (stereo not drawn) [Idoxuridin] | 86.7% and 92.3% | 77 | 102 | 98.3 | 80.5 | 88.1 | 83.3 | 84.3
O=C[C@H](O)[C@@H](O)[C@H](O[C@H]1O[C@H](CO)[C@@H](O[C@H]2O[C@H](CO)[C@@H](O[C@H]3O[C@H](CO)[C@@H](O[C@H]4O[C@H](CO)[C@@H](O)[C@H](O)[C@H]4O)[C@H](O)[C@H]3O)[C@H](O)[C@H]2O)[C@H](O)[C@H]1O)[C@H](O)CO [Maltopentaose] | 101% | 103 | 97.8 | 105 | 104 | 106 | 109 | 110
COc1cc(Nc2c(C#N)cnc3cc(OCCCN4CCN(C)CC4)c(OC)cc23)c(Cl)cc1Cl [Bosutinib (SKI-606)] | 2.19% and 3.5% | 3.73 | 38.5 | 37.6 | 7.61 | 11.1 | 1.53 | 7.73
Cc1cn(CCN2CCN(c3ccccc3-c3cc(C#N)cc(C(=O)NCCCN4CCCC4)c3)CC2)c2ccccc12 | 0.16% and 0.18% | 0.16 | 0.17 | 0.22 | 0.12 | 0.12 | 0.03 | 0.1
OC[C@H]1O[C@@H](Oc2cc(O)cc(/C=C/c3ccc(O[C@@H]4O[C@H](CO)[C@@H](O)[C@H](O)[C@H]4O)cc3O)c2)[C@H](O)[C@@H](O)[C@@H]1O [Mulberroside A] | 94.5% and 95.1% | 98.2 | 95.3 | 101 | 97.3 | 97.6 | 97.1 | 105
C[C@H]1[C@@H](O)O[C@@H]2O[C@@]3(C)CC[C@H]4[C@H](C)CC[C@@H]1[C@@]24OO3 [Dihydroartemisinin (DHA)] | 37.7% and 30.4% | 28.8 | 25 | 29.9 | 22.1 | 9.71 | 0.58 | 7.67
O=C(c1ccc(Nc2nccc(-c3cc4ccccc4s3)n2)cc1)N1CCC(N2CCCC2)CC1 | 1.53% and 1.22% | 1.15 | 0.47 | 0.54 | 0.29 | 0.3 | 0.25 | 0.35
O=C(Cn1ccnc1[N+](=O)[O-])NCc1ccccc1 [Benznidazole] | 96.1% and 92.1% | 95.9 | 96.6 | 92.8 | 97.1 | 99.4 | 103 | 100
CCN1CCN(Cc2ccc(-c3cc4c(N[C@H](C)c5ccccc5)ncnc4[nH]3)cc2)CC1 | 3.36% and 7.86% | 8.31 | 52.9 | 58.4 | 12.6 | 11.8 | 13.8 | 23
O=C1c2c(O)cccc2C([C@@H]2O[C@H](CO)[C@@H](O)[C@H](O)[C@H]2O)c2cc(CO)cc(O)c21 (stereo partly drawn) [Aloin (Barbaloin)] | 105% and 104% | 98.5 | 105 | 102 | 109 | 104 | 98.1 | 102
O=C(CCCN1CCC(O)(c2ccc(Cl)cc2)CC1)c1ccc(F)cc1 [Haloperidol (Haldol)] | 87.7% and 94.9% | 94.5 | 73.9 | 85.3 | 84.8 | 91 | 84.2 | 91
CC1=CC(=O)NS(=O)(=O)O1 [Acesulfame Potassium] | 96.3% and 96.7% | 96.3 | 98.1 | 94.4 | 98.9 | 97.8 | 89.1 | 105
O[C@@H]1CO[C@H]2[C@@H]1OC[C@@H]2O [Isosorbide] | 102% and 111% | 105 | 107 | 104 | 99.6 | 105 | 118 | 99.5
COc1cc(NS(=O)(=O)c2ccc(N)cc2)nc(OC)n1 [Sulphadimethoxine] | 95.8% and 87.4% | 95.9 | 91.3 | 98 | 96.7 | 91.5 | 90.4 | 91.4
